Data from PubChem BioAssay.
Potency and affinity values are given separately. Values without a mark were called inactive. Where a call stands in place of a potency, no number is given. Active and inactive are the calls of the source.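 Rule for the calls, unless noted: active = a dose-response fit showing signal loss, with half-maximal concentration no higher than twice the top tested dose; inconclusive = flat fit between 30% and 70% signal loss, or poor fit; inactive = the rest.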

Legend:
[1] = inducers of Cryptococcus neoformans cell lysis, dose response, AK release luminescence, cherry-picks (AID 687000;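 active = fitted dose curve reaches 40% lysis signal rise at or below the highest valid concentration tested for that sample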;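 note: luminescent detection of adenylate kinase leaking from lysed yeast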)
[2] = HepG2 cell cytotoxicity, dose response, cytotoxicity control, cherry-picks, set 2 (AID 687002)
[3] = HeLa cell cytotoxicity, dose response, cytotoxicity control, ATP luminescence, cherry-pick samples (AID 687004;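 active = a fitted half-maximal concentration no higher than twice the top valid tested dose, with signal falling as cells die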)
[4] = HepG2 cell cytotoxicity, dose response, cytotoxicity control, plate reader, cherry-pick, antagonist series (AID 743416; call rule not given here)

Row | Structure (SMILES) | outcome [1] | outcome [2] | outcome [3] | activity change, negative = cytotoxicity [2] | outcome [4]
1 | COc1ccc(CN(C)C[C@H]2Oc3ccc(NS(C)(=O)=O)cc3CC(=O)N([C@@H](C)CO)C[C@H]2C)cc1 | inactive | inactive | inactive | – | –
2 | Cc1c(C(=O)NC(=S)Nc2ccc(N3CCOCC3)cc2)cccc1[N+](=O)[O-] | inactive | inactive | inactive | – | –
3 | Cc1cc(C)c(NC(=O)CN2CCN3CCCC3C2)c(C)c1 (stereo not drawn) | inactive | inactive | inactive | – | –
4 | CCC(=O)N1[C@H](CO)[C@@H](c2ccc(-c3cccnc3)cc2)[C@@H]1CN(C)C(C)=O | inactive | inactive | inactive | – | –
5 | Cc1ccc(S(=O)(=O)N2CC[C@@H]3[C@H](CO)Nc4ccc(-c5ccccc5F)cc4[C@@H]32)cc1 | inactive | inactive | inactive | – | –
6 | COC(=O)C1=C(C)N(Cc2ccc(Cl)cc2)C(=S)NC1c1cccc(OC)c1 (stereo not drawn) | inactive | inactive | inactive | – | –
7 | Cc1cccc(C)c1NC(=O)C1(C)CCC(=O)N1CCCn1ccnc1 (stereo not drawn) | inactive | inactive | inactive | – | –
8 | C[C@@H]1CN([C@@H](C)CO)S(=O)(=O)c2ccc(C3=CCCC3)cc2O[C@@H]1CN(C)Cc1ccccc1F | inactive | inactive | inactive | – | –
9 | Cc1ccccc1NC(=O)C1CCC(=O)N1 (stereo not drawn) | inactive | inactive | inactive | – | –
10 | CC(C)NC(=O)N(C)C[C@@H]1Oc2c(NC(=O)C3CCCCC3)cccc2C(=O)N([C@@H](C)CO)C[C@@H]1C | inactive | – | inactive | 11.5% [at 6 µM] | –
11 | Cc1ccccc1OCC(=O)NCc1ccccc1 | inactive | inactive | inactive | – | –
12 | COc1cccc(S(=O)(=O)Nc2ccc3c(c2)[C@H]2C[C@@H](CC(=O)NC4CCCCC4)O[C@@H](CO)[C@H]2O3)c1 | inactive | inactive | inactive | – | –
13 | N#Cc1ccc(C23CC4(C2)[C@H](CN(Cc2ccc(C(F)(F)F)cc2)[C@@H]4c2ccccc2)C3c2ccccc2)cc1 (stereo partly drawn) | inactive | inactive | inactive | – | –
14 | C[C@H](NC(=O)C[C@@H]1C=C[C@H](NC(=O)CN2CCOCC2)[C@H](CO)O1)c1ccccc1 | inactive | inactive | inactive | – | –
15 | C/C=C/c1ccc([C@@H]2[C@@H](CNC(=O)C3CCC3)N(C(=O)NCCC)[C@H]2CO)cc1 | inactive | inactive | inactive | – | –
16 | COc1cccc(S(=O)(=O)Nc2ccc3c(c2)OC[C@@H](C)NC[C@H](C)[C@@H](OC)CN(C)C3=O)c1 | inactive | inactive | inactive | – | –
17 | Cc1ccccc1S(=O)(=O)N[C@@H]1CC[C@H](CCNS(=O)(=O)c2cccc(F)c2)O[C@H]1CO | inactive | inactive | inactive | – | –
18 | COc1ccc(NC(=O)CN2CCN(S(=O)(=O)c3ccc(C(C)C)cc3)CC2)cc1OC | inactive | inactive | inactive | – | –
19 | Cc1ccc(N2C(=O)CC(N3CCN(c4ccc(F)cc4)CC3)C2=O)c(C)c1 (stereo not drawn) | inactive | inactive | inactive | – | –
20 | CO[C@H]1CC[C@@H]2CCOc3c(C#N)cccc3C(=O)N(C)C[C@@H](OC)[C@@H](C)C(=O)N(C)C[C@@H]1O2 | inactive | inactive | inactive | – | –
21 | C[C@H](CO)N1C[C@H](C)[C@H](CN(C)C(=O)NC2CCCCC2)OCCCC[C@H](C)Oc2ccc(NS(=O)(=O)c3cn(C)cn3)cc2C1=O | inactive | inactive | inactive | – | –

Row | Structure (SMILES) | outcome [1] | outcome [2] | outcome [3] | activity change, negative = cytotoxicity [2] | outcome [4]
22 | Cc1ccc(OCC(=O)NC(C)c2ccccc2)cc1C (stereo not drawn) | inactive | inactive | inactive | – | –
23 | O=C(COc1ccc2c(c1)CCC2)NCc1ccccc1 | inactive | inactive | inactive | – | –
24 | CCC(=O)Nc1ccc2c(c1)OC[C@H](C)N(C(=O)c1ccc(F)cc1)C[C@@H](C)[C@@H](OC)CN(C)C2=O | inactive | inactive | inactive | – | –
25 | CC(=O)N[C@H]1CC[C@H](CCNC(=O)C2CCC2)O[C@@H]1CO | inactive | inactive | inactive | – | –
26 | COc1ccc(CN(C)C[C@@H]2OCCCC[C@@H](C)Oc3ccc(NC(=O)c4ccccc4)cc3C(=O)N([C@H](C)CO)C[C@@H]2C)cc1 | inactive | inactive | inactive | – | –
27 | Fc1ccc(CNC(=S)NCc2cccc(Cl)c2)cc1 | inactive | inactive | inactive | – | –
28 | CO[C@H]1CN(C)C(=O)c2ccc(NC(=O)NC(C)C)cc2OC[C@@H](C)NC[C@H]1C | inactive | inactive | inactive | – | –
29 | C[C@@H]1CN([C@@H](C)CO)C(=O)c2cc(-c3cncnc3)cnc2O[C@H]1CN(C)C(=O)CN1CCOCC1 | inactive | inactive | inactive | – | –
30 | C[C@H](CO)N1C[C@H](C)[C@H](CN(C)S(=O)(=O)c2cn(C)cn2)Oc2ncc(/C=C/c3ccccc3)cc2C1=O | inactive | inactive | inactive | – | –
31 | COc1ccc(NC(=O)CSc2ncnc3c2cnn3CCc2ccccc2)cc1 | inactive | inactive | inactive | – | –
32 | CNC[C@H]1OCCCC[C@H](C)Oc2ccc(NC(=O)Cc3ccccc3)cc2C(=O)N([C@H](C)CO)C[C@@H]1C | inactive | inactive | inactive | – | –
33 | CCNC(=O)CN(c1ccc(C)cc1)S(=O)(=O)c1ccc(SC)cc1 | inactive | inactive | inactive | – | –
34 | Cc1ccc2c(C)c(C(=O)N3CCN(Cc4ccccn4)CC3)oc2c1C | inactive | inactive | inactive | – | –
35 | Cc1ccc(C(=O)Nc2ccc3ncccc3c2)cc1 | inactive | inactive | – | – | inactive
36 | O=C(c1cccc(F)c1)N1C[C@H]2[C@@H](c3ccccc31)[C@@H](CO)N2Cc1cocn1 | inactive | inactive | inactive | – | –
37 | CNC[C@@H]1OCCCC[C@@H](C)Oc2ccc(NC(=O)NC(C)C)cc2C(=O)N([C@@H](C)CO)C[C@H]1C | inactive | inactive | inactive | – | –
38 | C/C=C/c1ccc([C@@H]2[C@@H](C#N)N(S(=O)(=O)c3cccc(F)c3)[C@@H]2CO)cc1 | inactive | inactive | inactive | – | –
39 | COC(=O)C1=C(C)N(Cc2ccccc2)C(=O)N[C@H]1c1cccc(F)c1 | inactive | inactive | inactive | – | –
40 | C[C@H](CO)N1C[C@H](C)[C@H](CN(C)Cc2ccccc2F)Oc2cc(C3=CCCC3)ccc2S1(=O)=O | inactive | – | inactive | – | –
41 | CCN1C(=S)N[C@@H](c2cccc(F)c2)C(C(=O)OC)=C1C | inactive | inactive | inactive | – | –
42 | COc1ccc(CN(C)C[C@@H]2Oc3ccc(NS(C)(=O)=O)cc3CC(=O)N([C@H](C)CO)C[C@H]2C)cc1 | inactive | inactive | inactive | – | –

Row | Structure (SMILES) | outcome [1] | outcome [2] | outcome [3] | activity change, negative = cytotoxicity [2] | outcome [4]
43 | Cc1ccccc1OCC(=O)NC(C)c1ccccc1 (stereo not drawn) | inactive | inactive | inactive | – | –
44 | CC12CC3CC(C)(C1)CC(C(=O)NC(=S)N1CCCCC1)(C3)C2 | inactive | inactive | inactive | – | –
45 | CC(NC(=O)COc1ccccc1-c1ccccc1)c1ccccc1 (stereo not drawn) | inactive | inactive | inactive | – | –
46 | O=C(C[C@H]1CC[C@H]2[C@@H](COC[C@H](O)CN2Cc2cc(F)cc(F)c2)O1)Nc1nccs1 | inactive | inactive | inactive | – | –
47 | Cc1cccc(C)c1NC(=O)CN(C)C(=O)CC1CC2CCC1C2 (stereo not drawn) | inactive | inactive | inactive | – | –
48 | C[C@@H]1CN([C@H](C)CO)C(=O)c2ccccc2-c2ccccc2CO[C@H]1CN(C)S(=O)(=O)c1cccc(C#N)c1 | inactive | inactive | inactive | – | –
49 | CCC(=O)N1[C@H](CO)[C@H](c2ccc(-c3ccc(F)cc3)cc2)[C@@H]1CNC(C)=O | inactive | inactive | inactive | – | –
50 | COC(=O)C1=C(C)N(Cc2ccc(F)cc2)C(=S)NC1c1ccc(Cl)cc1 (stereo not drawn) | – | inactive | – | – | –
51 | Cc1ccc(S(=O)(=O)N[C@H]2CC[C@H](CC(=O)NCc3ccccc3F)O[C@H]2CO)cc1 | inactive | inactive | inactive | – | –
52 | CCOc1ccc(C(=O)NC(=S)Nc2ccccc2N2CCCCC2)cc1[N+](=O)[O-] | inactive | inactive | inactive | – | –
53 | Cc1cc(C)c(NC(=O)CN2CCCCCC2)c(C)c1 | inactive | inactive | inactive | – | –
54 | CCOC(=O)CNC(=O)CSc1ncnc2c1cnn2-c1ccc(C)cc1 | inactive | inactive | inactive | – | –
55 | COC(=O)C1=C(C)N(Cc2ccccc2)C(=S)N[C@H]1c1cccc(C(F)(F)F)c1 | – | inactive | – | – | –
56 | COc1ccccc1NC(=S)NCc1ccccc1Cl | – | inactive | inactive | – | –
57 | COC(=O)C1=C(C)N(Cc2ccccc2)C(=S)NC1c1ccc(Br)cc1 (stereo not drawn) | – | inactive | inactive | – | –
58 | S=C(NCc1ccccc1)NCC1COc2ccccc2O1 (stereo not drawn) | – | inactive | inactive | – | –
59 | COc1ccc(C(=O)NC(=S)Nc2ccccc2N2CCOCC2)cc1[N+](=O)[O-] | – | inactive | – | – | –
60 | CCN1C(=S)N[C@@H](c2ccccc2)C(C(=O)OC)=C1C | – | inactive | inactive | – | –
61 | COc1cc(OC)c(N(C)C(=O)c2cn(C)c(=O)c3cc(OC)c(OC)cc23)cc1Cl | – | inactive | inactive | – | –
62 | COC(=O)C1=C(C)N(C)C(=S)NC1c1ccccc1 (stereo not drawn) | – | inactive | inactive | – | –
